Screens deposited in PubChem by National Center for Advancing Translational Sciences (NCATS).
In the library only some 7.3% were active in any assay of this set; here they are far more common.
Tau FP inhib: inhibitors of human tau fibril formation; K18 P301L tau heparin fibrillization, Alexa594 FP, 6 h; 0.39% of 280,000 active; Potency, µM (highest dose often 57.7 µM), without a hit: at the highest dose activity, negative = inhibition, most hits filed as inhibitors; note: nearly all actives have a fitted effect of over 55% in size
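Heparin (20 uM) drove fibril formation of recombinant tau K18 P301L, 15 uM unlabeled with 0.24 uM Alexa 594 label, for 6 hr at 37 C in 100 mM sodium acetate pH 7. Fluorescence polarization (555/632 nm) read 1 hr after 30 uM ThT.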
VP16 counter: inhibits Gal4-VP16 luciferase reporter, ROR gamma counter-screen. Drosophila S2 Gal4-VP16 UAS-luciferase, luminescence, 20 h. Potency, µM (doses to about 53.6 µM), inactives show at the highest dose activity, negative = inhibition, hits mostly inhibitors. 3.5% of 310,000 active. AID 2546;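 note: Gal4-VP16 expression switched on by copper sulfate through the metallothionein promoter; nearly all actives have a fitted effect of over 50% in size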
RORgamma inh: ROR gamma (mouse) transcription inhibition. P51450. Drosophila S2 Gal4-RORgamma UAS-luciferase reporter, 20 h. Potency, µM (titrated, usually from 53.6 µM), without a hit: at the highest dose activity change, negative = inhibition, hits mostly inhibitors. 5.4% of 310,000 active. AID 2551; note: nearly all actives have a fitted effect of over 60% in size
Target sequence (P51450 whole entry, looked up, the tested form may be a part): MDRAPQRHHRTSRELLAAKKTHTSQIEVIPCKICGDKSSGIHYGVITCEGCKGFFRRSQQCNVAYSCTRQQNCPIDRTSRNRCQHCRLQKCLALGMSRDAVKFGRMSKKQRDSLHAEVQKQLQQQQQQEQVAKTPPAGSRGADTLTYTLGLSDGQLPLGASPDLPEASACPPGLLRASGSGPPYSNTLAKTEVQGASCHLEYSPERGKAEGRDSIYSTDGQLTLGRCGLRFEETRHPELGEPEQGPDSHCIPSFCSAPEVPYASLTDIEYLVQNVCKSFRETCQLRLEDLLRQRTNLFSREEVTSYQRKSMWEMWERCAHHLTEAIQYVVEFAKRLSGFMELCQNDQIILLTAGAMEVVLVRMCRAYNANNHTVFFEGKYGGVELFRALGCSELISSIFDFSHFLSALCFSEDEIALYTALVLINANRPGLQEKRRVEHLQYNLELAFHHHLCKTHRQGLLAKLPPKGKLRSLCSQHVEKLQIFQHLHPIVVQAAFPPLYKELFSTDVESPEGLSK
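A Gal4/UAS one-hybrid system in insect cells: metallothionein-promoter Gal4–ROR gamma fusion plus Photinus luciferase reporter. Copper sulfate 700 uM final, 20 hr ambient incubation, luminescent detection after 10 min with reagent.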
Tau ThT inhib: inhibitors of human tau fibril formation, thioflavin T binding. P10636. recombinant tau K18 P301L, heparin-induced fibrillization, ThT fluorescence. Potency, µM (titrated, usually from 57.4 µM), for the others: at the top dose activity, negative = inhibition, actives largely listed as inhibitors. 2.1% of 270,000 active. AID 1460; note: nearly all actives have a fitted effect of over 55% in size
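ThT emission at 510 nm, taken 1 hr after adding 30 uM dye, quantifies aggregates formed when 20 uM heparin acts on human tau K18 P301L for 6 hr at 37 C.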
Tau fluor counter: counter-screen for tau fibril formation inhibitors. tau K18 P301L Alexa594 fluorescence, heparin fibrillization. 0.93% of 280,000 active. Potency, µM (highest dose often 57.7 µM), without a hit: at the top dose activity change, negative = decrease; note: nearly all actives have a fitted effect of over 55% in size
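Human tau K18 P301L (15 uM unlabeled, 0.24 uM Alexa 594-labeled) in 100 mM sodium acetate pH 7 with 20 uM heparin, 6 hr at 37 C. ThT 30 uM added, 1 hr ambient; Alexa 594 FP and total fluorescence read at 555/632 nm.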
Numbers without * were called inactive; ? = inconclusive; nt = no result given; [ ] = another dose, or the depositor's remark. Calls come from the whole dose curve; as a rule, active = well fitted curve in the direction sought with a large enough effect; inconclusive = small, poorly fitted or top-dose-only effect, or another doubt; inactive = no such curve, though single readings can be large; an effect the other way counts as inactive or inconclusive. % is set by controls: 0 for no effect and ±100 for the full control effect; potency is the fitted concentration of half-maximal effect.

SMILES	Tau FP inhib	VP16 counter	RORgamma inh	Tau ThT inhib	Tau fluor counter
Cc1cccc(NC(=O)CCN2CCN(c3ccccc3F)CC2)c1	-3%	nt	nt	1%	1%
CN(CC(=O)Nc1ccccc1Sc1ccccc1)Cc1nc2ccccc2c(=O)[nH]1	-1%	3.5µM*	0.45µM*	-10%	-15%
COc1cc([N+](=O)[O-])cc(/C=N/NC(=O)c2ccc(C)nc2)c1O	7%	0.63µM*	0.89µM*	11µM*	-11%
CCC(C)c1ccc(O)c(NC(=S)NC(=O)c2cccnc2)c1 (configuration not stated)	8%	1.3µM*	0.56µM*	-9%	?
Cn1ncc(Cl)c1C(=O)NC(=S)Nc1sc2c(c1C#N)CCCCC2	-8%	?	11µM*	?	-21%
FC(F)(F)c1ccc(-c2nc(=S)[nH][nH]2)cc1	-1%	-13%	2.5µM*	nt	6%
CC(=O)OCC1OC(n2cnc3c(Cl)nc(Cl)nc32)C(OC(C)=O)C1OC(C)=O (configuration not stated)	-7%	-3%	-25%	?	-9%
Cc1ccc(S(=O)(=O)NCC23C=CC(O2)C2C(=O)N(c4ccccc4)C(=O)C23)cc1 (configuration not stated)	3%	?	8.9µM*	?	-4%
OC(CNCc1ccccc1F)(c1ccc(F)cc1)c1ccc(F)cc1	-1%	?	7.9µM*	1%	-13%
C#C[C@]1(OC(C)=O)CCC2C3CCC4=CC(=O)CC[C@@H]4C3CC[C@@]21C (some centres not stated)	nt	1%	3%	nt	nt
CCC(CC)C(=O)Nc1ccc(OCc2cc(=O)n3ccc(C)cc3n2)cc1	-3%	nt	nt	-1%	2%
NNc1nc2sc3c(c2c(=O)[nH]1)CCc1ccccc1-3	-3%	18µM*	16µM*	?	?
O=C(CCN1C(=O)S/C(=C/c2ccccc2)C1=O)Nc1ccc(O)c(C(=O)O)c1	nt	-3%	-2%	nt	nt
Cc1ccc(C(C)NC(=S)NCc2ccc(F)cc2)cc1C (configuration not stated)	nt	5µM*	3.5µM*	nt	nt
CC(C)c1ccccc1NC(=S)NC(C)c1ccccc1 (configuration not stated)	3%	?	?	-8%	-8%
Cc1nc(/N=C\N(C)C)sc1C(=O)Nc1ccccc1	-5%	-6%	26%	-9%	-2%
FC(F)Sc1ccc(NC(=S)NCC2CCCCC2)cc1	?	10µM*	8.9µM*	-7%	14µM*[quencher]
Cc1ccc(C(=O)Nc2cccc3ccccc23)cc1	nt	-6%	0%	nt	nt
CCCCNC(=O)Nc1nnc(-c2ccc(OCC)cc2)o1	2%	5.6µM*	7.1µM*	-16%	-13%
CN(C)c1ccc(/C=N/NC(=O)c2ccccc2O)o1	0%	2%	-24%	?	-9%
CN(c1ccccc1)S(=O)(=O)c1nnc(NC(=O)c2ccco2)s1	-6%	16%	?	-12%	2%
COC(=O)c1ccc(C[n+]2ccccc2)cc1	nt	12%	0.1µM*	nt	nt
O=C(c1ccc2c(=O)n(CCc3ccccc3)c(=O)[nH]c2c1)N1CCN(c2ccc(Cl)cc2)CC1	-7%	nt	nt	-17%	-28%
Cc1ccc(C)c(S(=O)(=O)N=Nc2c(O)[nH]c3ccccc23)c1	2%	8%	0%	4%	-1%
COc1ccccc1NC(=O)NCCCCc1ccccc1	nt	10%	-16%	nt	nt
SMILES	Tau FP inhib	VP16 counter	RORgamma inh	Tau ThT inhib	Tau fluor counter
COc1cnc(-c2ccccn2)nc1Oc1c(C)cccc1C	5%	20µM*	7.1µM*	-14%	-7%
Cc1cc(NC(=O)c2cccc(COc3ccc(Br)cc3)c2)no1	2%	?	7.1µM*	7%	-2%
C/C(=N/NC(N)=S)c1ccc(Br)s1	3%	5µM*	1.1µM*	-19%	-14%
COc1ccc(OC)c(NC(=O)CCN2CCN(c3ccccc3OC)CC2)c1	nt	1%	-14%	nt	nt
Cc1c(Cl)cccc1NC(=S)NCc1ccco1	4%	?	5µM*	10%	7%
Cc1nc2c(C(=O)Nc3ccc(N4CCCC(O)C4)cc3)snc2c(=O)[nH]1 (configuration not stated)	-1%	-13%	-11%	nt	?
COc1cc2c(cc1NC(=O)C(C)Sc1ccc(NC(C)=O)cc1)oc1ccccc12 (configuration not stated)	?	2%	?	-1%	?
